Reference: PubChem BioAssay AID488969 (Vanderbilt High Throughput Screening Facility, 2010)
Over roughly 110,000 compounds, “z-score” has its median near -0.1; the highest 2% begin near 2. Shown is part of a subset that was picked to be rich in the highest values. Calls of active or inactive are those of the source.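 Rule for the calls: active = z-score in the third read window above 3 or below -3; inactive = the rest.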

target: Metabotropic glutamate receptor 8 (Rattus norvegicus) (UniProt P70579); test: mGluR8 Gi/Go-coupled signaling modulation – cell-based, rat, thallium flux, HTS, primary screen (AID 488969); conditions: HEK293 rat mGluR8, GIRK (G protein-gated inwardly rectifying potassium channel) thallium flux, FluoZin2; at 10 µM; stronger effect = higher value; submaximal glutamate (EC20) added with thallium
Sequence (P70579 whole entry, looked up): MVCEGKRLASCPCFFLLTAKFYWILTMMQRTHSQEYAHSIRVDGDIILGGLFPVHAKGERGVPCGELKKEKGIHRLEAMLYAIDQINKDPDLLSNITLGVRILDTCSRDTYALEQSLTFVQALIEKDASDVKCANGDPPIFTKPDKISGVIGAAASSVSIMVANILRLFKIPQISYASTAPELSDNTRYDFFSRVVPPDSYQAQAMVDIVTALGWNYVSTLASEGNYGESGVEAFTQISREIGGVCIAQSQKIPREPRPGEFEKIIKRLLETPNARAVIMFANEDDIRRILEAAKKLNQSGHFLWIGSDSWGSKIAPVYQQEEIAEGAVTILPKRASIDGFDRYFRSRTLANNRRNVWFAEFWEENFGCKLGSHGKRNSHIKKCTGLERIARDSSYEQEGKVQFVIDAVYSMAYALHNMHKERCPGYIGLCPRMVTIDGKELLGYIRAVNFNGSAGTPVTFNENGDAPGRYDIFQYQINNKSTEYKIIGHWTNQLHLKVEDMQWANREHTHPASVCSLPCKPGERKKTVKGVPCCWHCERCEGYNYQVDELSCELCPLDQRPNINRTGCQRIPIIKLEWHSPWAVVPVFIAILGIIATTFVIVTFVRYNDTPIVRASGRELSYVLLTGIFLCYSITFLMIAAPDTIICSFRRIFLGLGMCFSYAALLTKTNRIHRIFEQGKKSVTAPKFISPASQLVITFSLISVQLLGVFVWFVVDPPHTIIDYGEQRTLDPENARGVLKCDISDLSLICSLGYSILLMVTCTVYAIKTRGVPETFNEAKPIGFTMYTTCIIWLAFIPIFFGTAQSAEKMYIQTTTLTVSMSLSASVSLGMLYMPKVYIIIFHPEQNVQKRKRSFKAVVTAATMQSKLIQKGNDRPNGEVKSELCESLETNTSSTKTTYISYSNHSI

SMILES	z-score
CN(C)/C=C/C(=O)/C=C/c1cn(-c2ncc(C(F)(F)F)cc2Cl)c2ccccc12	5.57 (active)
CCCCn1c(-c2ccoc2C)n[nH]c1=S	0.216
Cc1ccc2nsnc2c1NC(=O)c1ccc2c(c1)OCCO2	-0.679
Cc1oc(-c2ccc(Cl)cc2)nc1CN1CCC(C(=O)N2CCN(Cc3ccccc3)CC2)CC1	0.0945
Fc1cccc2sc(Nc3nnc(-c4ccccc4)o3)nc12	17.1 (active)
COc1cccc(CNC(=O)CN(c2cc(C)cc(C)c2)S(=O)(=O)c2c(C)noc2C)c1	2.13
CC(C)(C)c1ccccc1OCCN1CCCC1	-0.516
CC1=C(C(=O)OCC2CCCO2)C(c2ccc(C)o2)C2=C(CC(c3ccc(N(C)C)cc3)CC2=O)N1 (configuration not stated)	-0.22
CCOC(=O)c1c(NC(=S)Nc2ccc(F)cc2)sc2c1CCC2	-0.154
Cc1ccc(Cc2cnc(NC(=O)c3ccco3)s2)cc1	-0.555
O=C(CSc1nc(-c2ccco2)cc(C(F)(F)F)n1)NCCc1ccccc1	0.104
CCCCCCn1ccc(=N)cc1	0.937
Cc1cc2cc(C)c3nnc(SCC(=O)N4CCc5ccccc54)n3c2cc1C	-0.31
CCc1ccccc1N(CC(=O)O)S(C)(=O)=O	0.424
CCS(=O)(=O)c1ccc(S(=O)(=O)CC)s1	-0.137
Cc1cccc(NC(=S)NC(=O)/C=C/c2ccco2)n1	0.626
CCOc1cc(CNCCSc2nnnn2C)cc(Br)c1OCc1ccccc1	2.3
CC(=O)Nc1ccc([N+](=O)[O-])cn1	-0.229
Cc1ccnc(SCC(=O)Nc2c(C)n(C)n(-c3ccccc3)c2=O)n1	-0.181
COc1cc(CNCC(O)c2ccccc2)ccc1OCc1ccc(Cl)nc1 (configuration not stated)	1.26
O=C(CN(c1ccc(Cl)cc1)S(=O)(=O)c1ccccc1)N1CCN(c2ccccc2)CC1	-0.37
N#CCSc1nc(Nc2ccc3c(c2)OCO3)c2ccccc2n1	-0.556
C=CCn1c(CCNC(=O)c2ccccc2F)nnc1SCC(=O)Nc1nc(C)cs1	0.0314

SMILES	z-score
CCOC(=O)C1CCCN(C(=O)CN2C(=O)COc3ccc(C(C)(C)C)cc32)C1 (configuration not stated)	-1.06
CCOc1ccc(S(=O)(=O)N(CC(=O)Nc2cc(C)on2)Cc2ccccc2Cl)cc1	-1.72
CC(C)CC(NS(=O)(=O)c1ccc2c(c1)oc(=O)n2C)C(=O)NC1CCCc2ccccc21 (configuration not stated)	5.09 (active)
O=C1Nc2ccccc2C12OCC1(CO2)COC2(OC1)C(=O)Nc1ccccc12 (configuration not stated)	3.45 (active)
Cc1ccccc1OCC(=O)NC(=S)Nc1ccc2c3c(cccc13)CC2	0.22
CCN(CC)c1ccc2cc(-c3nnc(-c4ccccc4)o3)c(=O)oc2c1	2.42
CCOC(=O)C1=C(CNCc2ccccc2Cl)NC(=O)NC1c1ccc2c(c1)OCO2 (configuration not stated)	0.278
O=C(C1CCCCN1S(=O)(=O)c1ccc(F)cc1)N1CCN(c2ccccc2F)CC1 (configuration not stated)	-0.386
CS(=O)(=O)Nc1ccc(-c2n[nH]c(=S)n2-c2ccccc2)cc1	0.118
CCOC(=O)C(C)On1c(-c2cccc(Cl)c2)nc2ccc([N+](=O)[O-])cc21 (configuration not stated)	0.66
O=[N+]([O-])c1cc(/C=N/Nc2nc(N3CCOCC3)nc(N3CCOCC3)n2)ccc1Cl	-0.222
CCc1ccc(/C=C/C(=O)c2ccc(N3CCOCC3)cc2)cc1	0.286
N=c1c2c3c(sc2ncn1CCCO)CCCC3	-0.123
Cn1c(=NCC(O)COc2ccccc2)sc2ccccc21 (configuration not stated)	2.27
Cc1cccnc1NC(=S)NC(=O)c1cccs1	0.0645
O=C1OC(Cc2ccncc2)C(O)=C1C1=NCCCN1 (configuration not stated)	-0.135
COc1ccc(NC(=O)C2CCN(C(=O)c3ccccc3)CC2)c(OC)c1	-1.36
O=C(NC(Nc1nc2ccc([N+](=O)[O-])cc2s1)(C(F)(F)F)C(F)(F)F)c1ccccc1Cl	9.65 (active)
O=C(CSc1nc2ccccc2s1)NNC(=O)Nc1ccc(Cl)c(Cl)c1	-0.0417
COC(=O)CC(NC(=O)c1ccc(C)cc1)c1ccccc1 (configuration not stated)	-0.129
CCC1(c2ccccc2)NC(=S)N(c2cccc(C)c2C)N1 (configuration not stated)	1.26
CN1CCN(/C=N/c2c(C#N)cnn2-c2ccccc2)CC1	0.237
O=C(NNC(=S)NCc1ccccc1)c1ccc(OC(F)F)cc1	2.12

SMILES	z-score
CC(=O)Nc1ccc(C(=O)NNC(=O)CCc2ccccc2)cc1	-0.185
COc1ccc2nc(NC(=O)CN(c3ccc(C)cc3)S(=O)(=O)c3c(C)nn(C)c3C)sc2c1	0.03
CCOC(=O)c1cnn2c1[nH]c(=O)c1ccccc12	1.54
COc1ccc(S(=O)(=O)N(C(C)=O)c2ccc(OC(C)=O)c3ccccc23)cc1[N+](=O)[O-]	-0.812
O=C1C(Cl)=C(NCCCO)C(=O)c2ccccc21	-0.185
Cn1cccc1CNC1CCCCC1	0.335
COc1ccc(S(=O)(=O)NCc2csc(-c3cccnc3)n2)cc1	-0.168
O=C(c1ccc(CS(=O)(=O)c2ccccc2)o1)N1CCN(c2ncccn2)CC1	-0.184
CN(C)CCCNS(=O)(=O)c1ccc(N2CCC(c3ccc(Cl)cc3)=N2)cc1	2.59
Cc1ccc(C2C3=C(NCCN=C3c3ccccc3)C(=O)N2c2ccccc2)cc1 (configuration not stated)	3.18 (active)
Cc1ccc(C(=O)CSc2nc3ccccc3c(=O)n2-c2ccccc2)s1	0.061
Cc1cccc(C)c1NC(=O)C(NC(=O)c1ccccn1)c1ccccc1[N+](=O)[O-] (configuration not stated)	0.95
Cc1ccc(NC(=S)N=Nc2c(O)n(C)c3ccc(S(=O)(=O)N4CCOCC4)cc23)cc1	3.93 (active)
CC(C)(C)C(=O)Nc1cc(NC(=O)C(C)(C)C)cc(C(=O)Nc2cc(C(=O)O)cc(C(=O)O)c2)c1	0.00761
COc1cc2c(C(=O)N3CCN(C)CC3)c(C)n(-c3ccccc3)c2cc1Br	-0.333
Cc1cccc(-c2nc(=S)c3c(n2Cc2ccco2)CCCC3)c1	0.581
Cc1cccc(C(=O)/C=C2/c3ccccc3CC(C)(C)N2C)c1	-0.509
CCOC(=O)C1=c2s/c(=C\c3cccnc3)c(=O)n2C(N)=C(C(=O)OC)C1c1cccnc1 (configuration not stated)	0.984
CCNC(=S)N/N=C/c1cc(C)ccc1C	2.43
COc1cc(/C=C2\SC(=S)N(CC(=O)Nc3ccccn3)C2=O)cc(OC)c1OC	-0.0617
S=c1[nH]nc(-c2ccco2)n1/N=C/C=C/c1ccco1	-0.366
O=C(CC(=O)Nc1ccccn1)Nc1ccccn1	4.08 (active)
Oc1c(Cl)cc(Cl)c2c1NCCC2	5.54 (active)

SMILES	z-score
Cc1noc(C)c1C(=O)OC(C(=O)NC1CCCC1)c1ccc(F)cc1 (configuration not stated)	0.659
C=C(Br)Cn1c(CC(C)C)nc2ccccc21	-0.262
CCOC(=O)N1CCN(c2cc3[nH]c(=S)[nH]c3cc2F)CC1	-0.482
CC(C)Cn1c(-c2csc3ccccc23)n[nH]c1=S	0.509
Cc1cc(=O)[nH]c(SCC(=O)NCCc2ccccc2)n1	1.96
Cc1nn(-c2ccccc2)c2c1C1(C(=O)N(C)c3ccccc31)C(C#N)=C(N)O2 (configuration not stated)	-0.0421
Cc1cc2cc(CN(CC3CCCO3)C(=S)Nc3ccccc3)c(=O)[nH]c2cc1C (configuration not stated)	-0.235
CSc1ncc(Cl)c(C(=O)Nc2nnc(SC)s2)n1	-0.194
Cc1ccccc1C(=O)NC(=S)Nc1ccc(S(=O)(=O)N(C)c2ccccc2)cc1	1.07
CCOC(=O)C1=C(C)NC(C)=C(C(=O)OCC)C1c1ccc(Br)o1	-0.356
CC(NS(=O)(=O)c1ccc(CCC(=O)NCc2cccnc2)cc1)c1ccccc1 (configuration not stated)	0.0386
O=C(Nc1nnc(-c2ccc3c(c2)CCCC3)o1)c1ccc(Cl)cc1Cl	15.6 (active)
Cc1ccccc1NC(=S)NNC(=O)c1csc2c1CCC(C)C2 (configuration not stated)	8.84 (active)
O=C(CN1CCN(c2cccc(C(F)(F)F)c2)CC1)Nc1cccc(C(F)(F)F)c1	1
N#Cc1cc(Oc2cccnc2)c(Oc2cccnc2)cc1C#N	0.18
COC(=O)C(NC(=O)c1ccccc1Cl)(Nc1ncc(S(=O)(=O)c2ccc([N+](=O)[O-])cc2)s1)C(F)(F)F (configuration not stated)	-0.242
O=C1N=C(N2CCOCC2)S/C1=C\c1ccc(-c2ccccc2Cl)o1	-0.0639
COc1ccc2cc(Br)ccc2c1CC(=O)NC(C)(C)C	-0.349
CN(c1ccc(C(=O)NCCSCc2ccco2)cc1)S(C)(=O)=O	-0.396
COc1ccc(C(=O)NN(c2ccccc2)c2ccccc2)cc1	-0.0602
CC(=O)N1CCN=C1SCc1ccc(F)cc1	0.0688
CC(=O)c1cn(CC(=O)NCc2ccc3c(c2)OCO3)c2ccccc12	-0.0873
CCn1c(SC(C)C(=O)OC)nnc1-c1c[nH]c2ccccc12 (configuration not stated)	-0.657

SMILES	z-score
CCOC(=O)/C(N=Nc1c(Br)cc(Br)cc1Br)=C(\C)O	0.239
Cc1c(C)[n+](=O)c2c(n1[O-])CCC2	14.6 (active)
CCCc1cc(=O)[nH]c(/N=C(/NC(=O)c2ccccc2)Nc2ccc3c(c2)OCCO3)n1	-0.0513
CN1CCN(C(=O)CN(c2cc(C(F)(F)F)ccc2Cl)S(C)(=O)=O)CC1	2.63
CCn1c(SCc2cccc(C)c2)nnc1-c1ccccc1	-0.431
COc1cc(C(=O)Nc2nnc(C)s2)cc(OC)c1OC	0.381
CCc1cc(-c2n[nH]c(=S)n2-c2cccc(C)c2)cs1	0.65
COC(=O)c1ccc(NC(=O)CSc2nnc(COc3ccccc3)n2C)cc1	11.8 (active)
Cc1cccc(C)c1NC(=S)NC(=O)c1ccccc1F	7.93 (active)
CCOC(=O)c1c(NC2=NS(=O)(=O)c3ccccc32)sc2c1CCC(C)C2 (configuration not stated)	0.00913
CCCCSc1nnc(-c2cc3c(C(F)(F)F)nn(C)c3s2)n1C	-0.355
CCOc1ccccc1N1CCN(C(=O)c2ccccc2)CC1	-1.51
COc1cc(Cl)c(C)cc1NC(=O)CSC	0.0277
COc1ccc(/C=C/C(=O)c2sc(-c3ccccc3)nc2C)cc1	0.276
CCC(Sc1nc2ccc(C)cc2[nH]1)C(=O)O (configuration not stated)	0.179
O=c1c2cc(F)ccc2[nH]c(=S)n1CCCN1CCOCC1	3.11 (active)
CC(Oc1ccc(Cl)cc1Cl)C(=O)N/N=C1\CCCc2ccccc21 (configuration not stated)	0.0705
C/C=C/c1ccc(OCCCNCC(C)O)c(OC)c1 (configuration not stated)	1.74
Cc1cc(=O)n2[nH]c(-c3ccccc3)cc2n1	-0.312
Nc1nc(CN2CCC(Cc3ccccc3)CC2)nc(Nc2ccccc2)n1	2.39
